About 2,200 (88%) of roughly 2,500 compounds were called active.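 How the source made its calls: active means primary screen active, with duplicate mean activation above negative control mean plus 3 SD (cut at about 11% in these data); inactive means the rest.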 So high a share suggests a set chosen from earlier hits. Only a sample is shown.

The assay deals with High affinity choline transporter 1 (Homo sapiens) (UniProt Q9GZV3). Description: CHT activators, confirmation, cell-based, membrane potential dye, duplicate (AID 504833). The following applies: CHT-expressing cells, membrane potential dye fluorescence (FDSS); at 10 µM; stronger effect = higher value; % of choline EC20–EC90 response window; HEK293 expressing CHT LV-AA mutant; choline added at its EC20.
Chain of High affinity choline transporter 1 (Homo sapiens) (Q9GZV3 whole entry, looked up): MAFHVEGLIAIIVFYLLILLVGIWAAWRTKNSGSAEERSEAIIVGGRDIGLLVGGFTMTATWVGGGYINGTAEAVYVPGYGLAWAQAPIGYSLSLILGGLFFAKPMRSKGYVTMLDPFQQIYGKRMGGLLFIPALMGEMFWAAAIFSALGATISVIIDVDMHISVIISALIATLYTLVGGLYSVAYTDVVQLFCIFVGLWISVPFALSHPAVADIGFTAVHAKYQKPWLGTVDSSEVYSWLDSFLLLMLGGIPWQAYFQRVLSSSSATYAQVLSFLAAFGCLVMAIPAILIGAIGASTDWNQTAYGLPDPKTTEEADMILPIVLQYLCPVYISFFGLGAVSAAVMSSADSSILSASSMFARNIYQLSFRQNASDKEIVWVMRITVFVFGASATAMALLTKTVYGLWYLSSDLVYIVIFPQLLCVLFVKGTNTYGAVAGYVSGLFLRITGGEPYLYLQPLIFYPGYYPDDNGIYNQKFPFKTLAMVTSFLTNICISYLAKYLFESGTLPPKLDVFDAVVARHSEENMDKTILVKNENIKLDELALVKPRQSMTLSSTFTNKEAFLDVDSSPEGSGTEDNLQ
As for `CN(C)/C=C/C(=O)c1cnc2sccn2c1=O`, the activation was 42.8% (active).
For `COc1cccc(C(=O)NC(=O)Nc2nc(C)cc(C(F)(F)F)n2)c1`, the activation was 49.4% (active).
Regarding `CCCCn1c(N)c(N(CCC(C)C)C(=O)c2ccc(COc3ccccc3)o2)c(=O)[nH]c1=O`, the activation was 24.5% (active).
Under `O=C1c2ccccc2C(=O)c2c1cccc2N1CCN(CCO)CC1` stands 47.2% (active); under `C=CCNc1nnc(C)c2ccccc12`, 55.7% (active).
On to `CC(Sc1nc2ccccc2c(=O)n1Cc1ccco1)C(=O)c1ccccc1` (stereo unspecified), for which the activation is 16.9% (active).
Under `O=C(c1ccc(F)c(S(=O)(=O)N2CCOCC2)c1)N(CCc1ccccc1)Cc1ccccc1` stands 19.7% (active); under `Cc1nnc(C)c2c(C)n(N)c(C)c12`, 19.2% (active).
Under `COc1ccc2nc(/N=C(\N)NC(=O)Nc3ccccc3)nc(C)c2c1` stands 6.06% (inactive); under `COc1ccccc1NC(=O)CSc1nnc(-c2ccoc2C)n1CCc1ccccc1`, 3.73% (inactive).
Under `CC1(C)Cc2c(sc3nc4n(c(=N)c23)CCCCC4)CO1` stands 40.2% (active); under `Cn1c(=O)n(Cc2ccco2)c(=N)c2c3c(sc21)CCCC3`, 30.6% (active).
For `Cc1cccn2c(=O)c3cc(C#N)c(=O)n(CCCN4CCOCC4)c3nc12`, the activation is 42.7% (active).
Under `CN1CCc2c(sc3c2c(NCc2ccco2)nc2nnnn23)C1` stands 73.5% (active); under `CC(C)CC(COCc1ccc(Cl)cc1)N1CCN(C(=O)c2ccc(C(F)(F)F)cc2)CCC1=O` (stereo unspecified), 33.6% (active).
Under `C[C@H]1CCC(=O)N([C@H](CSc2ccccc2)Cc2ccccc2)CC1` stands 12% (active); under `CCCCCCCCCCOC(=O)Cn1c(COc2ccc(C)cc2)[n+](C)c2ccccc21`, 49.5% (active); under `O=C(Nc1ccncc1)c1ccc(Cl)c([N+](=O)[O-])c1`, 35.4% (active).
The same measure for `CCCCN(CCCC)CC(O)Cn1c2ccccc2c(=O)c2ccccc21` (stereo unspecified): 44.6% (active); for `Cn1c(=O)[nH]c(=O)c2c1nc(N1CCN(CCO)CC1)n2CCSc1nc2ccccc2s1`: 69.4% (active); for `COc1cc2c(cc1OC)C(Nc1ccc(S(N)(=O)=O)cc1)=NC(C)(C)C2`: 71.7% (active).
As for `Clc1ccc(COn2c(-c3ccc(Cl)cc3Cl)nc3ncccc32)cc1`, the activation was 36.3% (active).
The same measure for `CCOc1ccc(C2c3[nH]c4ccccc4c3CCN2Cc2cccn2-c2ncccn2)cc1` (stereo unspecified): 17.1% (active); for `CC1=CC(C)(C)N(C(=O)CSc2nnc(-c3ccccc3)o2)c2ccc(C)cc21`: 7.25% (inactive).
Under `Cc1nc2c(-c3ccccc3)c(C)[nH]n2c(=O)c1Cl` stands 8.04% (inactive).
The same measure for `Cc1cc(NC(=O)c2cnn3cccnc23)n(-c2ccccc2)n1`: 52.8% (active); for `Cc1ccc2c(c1)N(CC(=O)N(Cc1ccccn1)Cc1ccco1)C(=O)C(C(C)C)O2` (stereo unspecified): 30.6% (active).
For the compound `CC(=O)c1ccccc1OCc1ccc(C(=O)c2ccccc2)cc1`, the activation was 25% (active).
Turning to `COc1ccc(Nc2nnc(C)c3ccccc23)cc1`, the activation was 38.3% (active).
The same measure for `CCCCCCCCCCOC(=O)Cn1c(COc2cccc(OC)c2)[n+](C)c2ccccc21`: 63.2% (active).
As for `CN1CCN(c2cc3c(cc2F)c(=O)c(C(=O)O)cn3CCF)CC1`, the activation is 63.4% (active).
The same measure for `Cc1ccccc1C(=O)NCC(c1ccco1)N1CCc2ccccc21` (stereo unspecified): 9.36% (inactive); for `C[C@]1(C(=O)NCCc2c[nH]c3ccccc23)C=C[C@@H](Cc2ccccc2)N1C(=O)c1ccccc1`: 10.8% (active).
The same measure for `Cc1cc(=O)oc2c(C)c(OC(C)C(=O)NC3CCN(Cc4ccccc4)CC3)ccc12` (stereo unspecified): 56.9% (active).
The same measure for `O=C(Nc1ccccc1N1CCN(c2ccccc2)CC1)c1cccc(F)c1`: 36.2% (active); for `CCn1c(/C=C/Nc2ccccc2)[n+](CC)c2ccc(C(=O)OCC(F)(F)F)cc21`: 68.4% (active); for `CCOC(=O)c1cn(CC)c2cc(F)c(F)cc2c1=O`: 50.9% (active).
Take `Clc1ccc(C[n+]2cc(-c3ccc(Cl)cc3)n3c2CCC3)cc1`: the activation is 57.3% (active).
Under `COc1ccc(Cn2c(-c3ccc(Cl)cc3)c[n+]3ccccc23)cc1` stands 73.3% (active); under `CCN1C(=NCCc2cccnc2)N[C@@H](c2ccccc2)[C@H](C(=O)OC)[C@H]1C`, 14% (active); under `COc1ccc2c(c1)cc1n2CCN=C1NN`, 49% (active).
As to `CN1CCN(c2nc(Nc3ccc(O)cc3)nc3ccccc23)CC1`, the activation was 44.2% (active).
Under `Cc1ccc(-n2c(C)cc(/C=N\NC(=O)CC(=O)NC(C)C)c2C)cc1` stands 33.2% (active); under `Cc1nnc(-c2ccc(Oc3ccc(C)c(C)c3)c([N+](=O)[O-])c2)o1`, 15% (active).
Under `CC(=O)N1CC[n+]2c(-c3ccc([N+](=O)[O-])cc3)csc21` stands 38.1% (active); under `COc1nc(N=C(N)N)nc2c(C)cccc12`, 40.5% (active); under `COc1cc2c(cc1OC)C(c1cccc([N+](=O)[O-])c1)=NCC2`, 68.6% (active).
Under `COC(=O)c1sc(C(F)(F)F)c(-c2ccccc2)c1S(=O)(=O)N(C)C` stands 27.1% (active); under `Cc1nc(N=C(N)N)nc2c(C)cccc12`, 49.8% (active); under `COC(=O)c1ccc(C(NC(=O)OCc2ccccc2)/C(C)=C/[C@@H](C)C(=O)NCc2ccc(OC)c(OC)c2)cc1` (stereo partly specified), 22.6% (active).
With `Cc1c(CCOC(=O)CC23CC4CC(CC(C)(C4)C2)C3)sc[n+]1Cc1ccc([N+](=O)[O-])cc1`, the activation is 26.9% (active).
Consider `COc1ccccc1NC(=O)CN(c1ccccc1OC)S(=O)(=O)c1ccccc1`, for which the activation was 12% (active).
In the case of `Cn1c(=NC(=O)c2cnccn2)sc2ccccc21`, the activation was 55.7% (active).
With `Nc1scc[n+]1Cc1cccc2cccnc12`, the activation was 42.7% (active).
Under `CCOC(=O)c1cccnc1NC(=O)c1ccncc1` stands 35.3% (active); under `CN(C)c1ccnc(Nc2ccc(F)cc2)c1C#N`, 52.3% (active); under `Cc1nc2ccccc2c(=O)n1CCCn1ccnc1`, 22.6% (active).
Under `Nc1ccccc1SCc1cc([N+](=O)[O-])cc2c1OCOC2` stands 33.2% (active); under `Cc1c(C)c2c(OCC(=O)N[C@@H](C(=O)O)c3ccccc3)cc3c(c2oc1=O)CCC(C)(C)O3`, 7.79% (inactive).
The same measure for `CCn1cc(S(=O)(=O)c2cccc(C)c2)c(=O)c2cc(F)c(N3CCN(C)CC3)cc21`: 52.5% (active); for `CCN1CCCC1CNC(=O)c1cc2c(=O)n(C)c3ccccc3c2n1C` (stereo unspecified): 44.7% (active).

The values above are taken from PubChem BioAssay AID504833 (Johns Hopkins Ion Channel Center, 2011).
